Experimental data reported in PubChem BioAssay (EPA / NIEHS).
Results filed as inconclusive are left out. Activity calls are given as the source filed them. The calls were made as follows, unless noted: active = hit-call score of the fitted dose curve at least 0.9, where 1 is the maximum; inconclusive = response in the unintended direction; inactive = score below 0.9.

Experiments:
[1] = system: Sodium/Iodide Symporter (NIS), SLC5A5 (gene 6528); assay: CPHEA_Stoker_NIS_Inhibition_RAIU: CPHEA's Radioactive Iodide Uptake (RAIU) Assay for Sodium/Iodide Symporter (NIS) Inhibition, Stoker and Laws Labs (AID 2283841)
Procedure, shortened: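 hNIS-HEK293T-EPA cells incubated 2 h at room temperature with compound (0.001–100 uM, 0.5% DMSO) and 329 pM final 125I in HBSS/10 mM HEPES, pH 7.4. Intracellular 125I counted; normalised to DMSO maximal uptake, triplicate, three biological replicates.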

[2] = target: human Thyroid hormone Receptor alpha (TRa), THRA (gene 7067) (UniProt P10827); assay: ATG_hTRa_XSP2: Attagene TRANS-FACTORIAL Multi-Species (XSP2) HepG2 Assay for human Thyroid hormone Receptor alpha (TRa) (AID 2283838)
Method: (§1) ATG_XSP2_multi-species_TRANS is a cell-based, multiplexed assay created by modifying the existing Attagene TRANS-FACTORIAL system to include a panel of nuclear receptors from some or all the following species: human (Homo sapiens), mouse (Mus musculus), frog (Xenopus laevis), zebrafish (Danio rerio), chicken (Gallus gallus), and turtle (Chrysemys picta). The ECOTOX-FACTORIAL format uses HepG2, a human liver cell line, with measurements taken at 24 hours after chemical dosing in a 24-well plate. Xsp2 included 3 nM 6-alpha-fluorotestosterone and 1.5 nM norgestrel to stimulate the androgen receptor.ATG_hTRa_XSP2 is one of 29 assay components measured or calculated from the ATG_XSP2_multi-species_TRANS assay. It is designed to make measurements of mRNA induction, a form of inducible reporter, as detected with fluorescence intensity signals by Reverse transcription polymerase chain reaction (RT-PCR) and Capillary electrophoresis technology.The assay endpoint ATG_hTRa_XSP2 was analyzed in the positive analysis fitting direction relative to DMSO as the negative control and baseline of activity. Using a type of inducible reporter, measures of mRNA for gain-of-signal activity can be used to understand the reporter gene at the transcription factor-level as they relate to the gene TR. Furthermore, this assay endpoint can be referred to as a primary readout, because this assay has produced multiple assay endpoints where this one serves a reporter gene function. To generalize the intended target to other relatable targets, this assay endpoint is annotated to the nuclear receptor intended target family, where the subfamily is non-steroidal.
(§2) Human liver HepG2 cells are transiently transfected with multiple reporter transcription units (MRTUs) in 6-well plates using FuGene 6 reagent (Roche; 3 ml FuGene/1 mg DNA). The MRTU constructs are regulated by a cis-regulating element (promoter). […] A major difference between the CIS and TRANS system is that in CIS activities of endogenous TFs are measured, whereas the TRANS assay evaluates changes in activities of exogenous, chimeric NR-Gal4 proteins. […] At the end of 24 hour incubation, total RNA was isolated using TriZol reagent (Invitrogen). The isolated RNA is then reverse-transcribed using oligo(dT) primer and Mo-MLV reverse transcriptase (Invitrogen) with DNAse I (Ambion) treatment for 30 min. […] The fragments were purified using Qiaquick PCR columns (Qiagen), analyzed on an ABI 3130xL genetic analyzer (Applied Biosystems) with peak positions identified by using a set of X-rhodamine (ROX)-labeled MapMarker1000 molecular weight standards (BioVentures). […]

[3] = target: frog Thyroid hormone Receptor alpha (TRa), thra-a (gene 397942) (UniProt P15204); assay: ATG_frTRa_XSP2: Attagene TRANS-FACTORIAL Multi-Species (XSP2) HepG2 Assay for frog Thyroid hormone Receptor alpha (TRa) (AID 2283839)
Procedure, shortened: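 Frog thyroid receptor alpha was tested as an exogenous NR-Gal4 fusion in transiently transfected HepG2 cells. After 24 h chemical treatment, reporter mRNA induction was quantified by RT-PCR and capillary electrophoresis, with gain-of-signal analysed relative to DMSO.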

[4] = target: human Thyroid hormone Receptor beta (TRb), THRB (gene 7068) (UniProt P10828); assay: ATG_hTRb_XSP2: Attagene TRANS-FACTORIAL Multi-Species (XSP2) HepG2 Assay for human Thyroid hormone Receptor beta (TRb) (AID 2283840);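 also: actives raise reporter mRNA so potency reflects agonist-like gain of signal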
Method: as §1, with “receptor.ATG_hTRb_XSP2” for “receptor.ATG_hTRa_XSP2”, “ATG_hTRb_XSP2” for “ATG_hTRa_XSP2”
as §2

[5] = CPHEA_Stoker_NIS_Cytotoxicity: Cytotoxicity Assessment for CPHEA's Radioactive Iodide Uptake (RAIU) Assay for Sodium/Iodide Symporter (NIS) Inhibition, Stoker and Laws Labs (AID 2283897)
Procedure, shortened: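 hNIS-HEK293T-EPA cells, human NIS expressed in HEK293T, treated 2 h with chemicals (0.001–100 uM, 0.5% final DMSO). ATP content read by CellTiter-Glo luminescence; loss of signal analysed relative to DMSO.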

[6] = ATG_XTT_Cytotoxicity_XSP2: Cytotoxicity Assessment in the Attagene TRANS-FACTORIAL Multi-Species (XSP2) HepG2 Assay (AID 2283837)
Procedure, shortened: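 HepG2 cells, transiently transfected with multiple reporter constructs, exposed to chemical for 24 h. Cell number assessed with XTT fluorescence read-out; loss of signal fitted relative to DMSO.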

[7] = CEETOX_H295R_OHPREG_noMTC: CeeTox H295R High-throughput Steroidogenesis Assay for OH-Pregnenolone (OHPREG), maximum tolerated concentration (MTC) filtered results only (AID 2283912; active = hit-call score of the fitted dose curve at least 0.9, where 1 is the maximum; inactive = score below 0.9); details: actives raise or lower the signal
Procedure, shortened: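 H295R cells prestimulated 48 h with 10 uM forskolin, then exposed 48 h to compound (0.1% DMSO). 17alpha-hydroxypregnenolone in medium measured by MTBE extraction and HPLC-MS/MS; bidirectional fit vs DMSO, concentrations not MTT/MTC-filtered.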

[8] = CEETOX_H295R_OHPROG_noMTC: CeeTox H295R High-throughput Steroidogenesis Assay for OH-Progesterone (OHPROG), maximum tolerated concentration (MTC) filtered results only (AID 2283914; active = hit-call score of the fitted dose curve at least 0.9, where 1 is the maximum; inactive = score below 0.9); details: actives raise or lower the signal
Procedure, shortened: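 H295R cells prestimulated 48 h with 10 uM forskolin, then exposed 48 h to chemical (0.1% DMSO final). 17alpha-hydroxyprogesterone in medium quantified by HPLC-MS/MS after MTBE extraction; bidirectional fitting versus DMSO, concentrations not MTC-filtered.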

Chain of human Thyroid hormone Receptor beta (TRb), THRB (gene 7068) (P10828 whole entry, looked up): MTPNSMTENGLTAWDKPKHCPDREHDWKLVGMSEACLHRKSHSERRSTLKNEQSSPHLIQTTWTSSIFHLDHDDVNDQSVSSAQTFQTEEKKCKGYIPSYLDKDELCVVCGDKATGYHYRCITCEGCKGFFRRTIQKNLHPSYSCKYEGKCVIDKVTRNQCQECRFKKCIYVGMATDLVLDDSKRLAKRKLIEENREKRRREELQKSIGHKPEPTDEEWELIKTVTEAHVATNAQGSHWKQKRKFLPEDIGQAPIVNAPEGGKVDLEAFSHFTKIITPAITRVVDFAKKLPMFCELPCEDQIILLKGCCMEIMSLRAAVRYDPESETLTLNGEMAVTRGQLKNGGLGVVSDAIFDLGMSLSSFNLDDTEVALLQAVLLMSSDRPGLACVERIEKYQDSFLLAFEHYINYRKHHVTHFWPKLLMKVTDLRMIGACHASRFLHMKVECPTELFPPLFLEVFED
Chain of frog Thyroid hormone Receptor alpha (TRa), thra-a (gene 397942) (P15204 whole entry, looked up, the tested form may be a part): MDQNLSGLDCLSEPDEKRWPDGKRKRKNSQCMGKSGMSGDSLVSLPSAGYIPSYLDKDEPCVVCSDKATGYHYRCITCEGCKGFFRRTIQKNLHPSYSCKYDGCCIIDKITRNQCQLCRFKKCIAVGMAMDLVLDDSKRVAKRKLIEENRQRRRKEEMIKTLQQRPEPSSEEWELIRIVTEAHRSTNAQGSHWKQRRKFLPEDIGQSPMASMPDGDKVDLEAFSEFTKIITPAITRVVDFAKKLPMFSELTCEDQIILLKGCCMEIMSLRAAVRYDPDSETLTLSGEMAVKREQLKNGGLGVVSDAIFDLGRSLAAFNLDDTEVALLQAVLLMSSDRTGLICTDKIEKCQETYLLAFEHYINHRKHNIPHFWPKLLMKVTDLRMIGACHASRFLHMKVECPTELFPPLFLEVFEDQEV
Chain of human Thyroid hormone Receptor alpha (TRa), THRA (gene 7067) (P10827 whole entry, looked up): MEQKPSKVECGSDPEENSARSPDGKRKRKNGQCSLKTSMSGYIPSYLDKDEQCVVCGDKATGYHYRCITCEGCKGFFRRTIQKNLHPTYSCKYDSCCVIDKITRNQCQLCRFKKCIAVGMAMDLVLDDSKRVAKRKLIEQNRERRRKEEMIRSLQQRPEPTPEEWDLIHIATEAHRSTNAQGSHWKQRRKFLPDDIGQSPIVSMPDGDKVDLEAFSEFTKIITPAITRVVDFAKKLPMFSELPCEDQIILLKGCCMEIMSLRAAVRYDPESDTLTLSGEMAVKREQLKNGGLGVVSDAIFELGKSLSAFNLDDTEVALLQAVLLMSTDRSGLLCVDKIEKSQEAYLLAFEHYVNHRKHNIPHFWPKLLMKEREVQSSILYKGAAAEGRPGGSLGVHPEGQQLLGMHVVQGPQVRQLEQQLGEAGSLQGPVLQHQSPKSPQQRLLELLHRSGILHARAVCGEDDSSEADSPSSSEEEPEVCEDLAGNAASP

C=CC(=O)OCC(F)(F)C(F)(F)C(F)(F)C(F)(F)COC(=O)C=C
outcome [1]: inactive

FC(F)(F)C(F)(F)C(F)(F)N(C(F)(F)C(F)(F)C(F)(F)F)C(F)(F)C(F)(F)C(F)(F)F
outcome [1]: inactive

O=C(OCCOCCOCCOC(=O)c1ccccc1)c1ccccc1
outcome [2]: inactive
outcome [3]: inactive
outcome [4]: inactive
outcome [1]: inactive
outcome [5]: inactive

OCC(F)(F)C(F)(F)C(F)(F)C(F)(F)C(F)(F)C(F)(F)F
outcome [1]: inactive

Cc1ccc(S(=O)(=O)OCC(F)(F)C(F)(F)C(F)(F)C(F)(F)C(F)(F)C(F)F)cc1
outcome [1]: inactive

CCCCCCOC(=O)c1ccccc1O
outcome [1]: inactive
outcome [5]: inactive

O=C(CC(=O)C(F)(F)C(F)(F)F)C(F)(F)F
AC50 [1]: 9920 nM (active)

C=C(C)C(=O)OCC(F)(F)C(F)(F)C(F)(F)C(F)(F)C(F)(F)C(F)(F)C(F)(F)F
outcome [1]: inactive

c1ccc(B(c2ccccc2)c2ccccc2)cc1
outcome [6]: inactive
outcome [2]: inactive
outcome [3]: inactive
outcome [4]: inactive

C#C[C@]1(O)CC[C@H]2[C@@H]3CCc4cc(OC)ccc4[C@H]3CC[C@@]21C
outcome [6]: inactive
outcome [2]: inactive
outcome [3]: inactive
AC50 [4]: 26.2 nM (active)

C(=C(c1ccccc1)c1ccccc1)c1ccccc1
outcome [2]: inactive
outcome [3]: inactive
outcome [4]: inactive
outcome [1]: inactive
outcome [5]: inactive

OCC(F)(F)C(F)(F)C(F)(F)C(F)(F)C(F)(F)C(F)F
outcome [1]: inactive

OCCCC(F)(F)C(F)(F)C(F)(F)C(F)(F)C(F)(F)C(F)(F)C(F)(F)F
outcome [1]: inactive

COC(=O)C1CCC(C(=O)OC)CC1 (stereo unspecified)
outcome [7]: inactive
outcome [8]: inactive

O=S(=O)(O)C(F)(F)C(F)(F)C(F)(F)C(F)(F)C(F)(F)C(F)(F)C(F)(F)F
AC50 [1]: 2310 nM (active)
